Our source for the PBM binding z-score values is the supplement of paper PMC6555819.

One assay relates to RARa homodimer (NR concentration 270 nM). The assay is described as follows: PBM binding z-score (relative to random genomic background probes); higher = stronger binding; sequences stand for … in GC…GCGATTGACAGCGTAGAATGAAGG
In a few lines:
(§1)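 Ligand-free nuclear receptor dimers were bound for 1 h to custom Agilent 4×180K protein-binding microarrays. Detection used antibodies against each partner (one per run). Binding z-scores rest on regression-normalized fluorescence, with random background probes as the reference.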
The sequence AGAATGAGGTTAAGTTCAGGGAAACAGAATACAT had a PBM binding z-score of 0.895.

As to CCTACTGGACCAAGGTCATTGATCAGTCAAAGCA, the PBM binding z-score is 0.91.

Sequence ATCTCTAGGTTAAGATAGTTCAGTGAATGCAAAT registered a PBM binding z-score of 2.08.

CAAACTAGTTCAAGAGGTCAAAGTCCGCTTCCCG gave a PBM binding z-score of 2.22.

As for CCTACTGGGCCATTCAGAGGTCAATGATCATATG, the PBM binding z-score is 0.374.

Turning to AGAATGGGGTTACCAAAGATCAGGGAAACGCTTG, the PBM binding z-score is -0.368.

The sequence ATCGAAAGGTCCAAGGTGAGTATACCCACCCGAA had a PBM binding z-score of 0.706.

Consider ACTCGGATGACAAAGGTCAGAGCTACGCCAGTGA, for which the PBM binding z-score amounted to 1.18.

The sequence AGTCAAAGTTCATCTAGGTAACATAAGATATGCT displayed a PBM binding z-score of 1.96.

With CCTAGTTGGTCAAGGTCACACCCGCTATAGGTAC, the PBM binding z-score stood at 1.87.

Sequence TCTAGTTGGTCACGGAGGTCACAAACGACGGGTA gave a PBM binding z-score of 1.68.

In turn, AGAATGAGGTTAAACGTAGATCAGGGAAGAAAGT yielded a PBM binding z-score of 0.469.

In the case of ACTTACGGCTCAACGAGGTTATAGCACGCGTATA, the PBM binding z-score is -0.139.

AATACAGGGTGACTAGGCCAGAGTAGGTACGAAT returned a PBM binding z-score of 0.259.

As to GCTGCTAGTTCAACTGATGGTCAGCTAAAGCTCG, the PBM binding z-score was -1.04.

As to TAGCCTAGGTCATTCAGGGGCCAGCATAGAAAGC, the PBM binding z-score is -0.134.

For the sequence TTGCCTAGGTCATTGGGCCAGTATAGTACGCATC, the PBM binding z-score is -0.65.

As to AGAATGAGATTACCAAAGATCAGGGAAACGCTTG, the PBM binding z-score is -0.0131.

ATCGAAAGGTCGACCAGGTGAGTATACACCGTTT gave a PBM binding z-score of 0.621.

As to CCTTACGGGTTACTCCAGGTTATAGCATCGGAGT, the PBM binding z-score was determined as 0.599.

For TCTGCTAGGTCAACGTTGGTCAGCTAATCTGCTA, the PBM binding z-score is -1.27.

Take ATATGTAGGATAGCTGGGGTCATTCAGACTAGGC: the PBM binding z-score stood at 1.21.

Take CCTAGCAGGCCAATCTAGGTCACTCAAGGCTTGA: the PBM binding z-score is -0.161.

CAAACTAGGTCACAGTGGTCAAAGTCCGTGCGTA showed a PBM binding z-score of 0.000573.

For the sequence CAAACTAGGTCACTAAAGGTCAAAGTCGAATGAC, the PBM binding z-score was found to be 3.41.

The sequence GCTTACGGGTCCAAGGTTATAGCATGAATAGAAT yielded a PBM binding z-score of 0.0844.

For the sequence ATATGTAGGTTATCGGGTCATACAGTTTGCGCAT, the PBM binding z-score was 1.32.

In turn, TACCCTAGGTCATTCAGGGGCCAGTATAGAAAGC had a PBM binding z-score of 0.569.

Sequence TCTTGTAGATCAACAGGAGGTTAATAAAGATCGA came in with a PBM binding z-score of 0.176.

Regarding TCTAGTTGGTCTAAGGTCACACACTCGAAATGCG, the PBM binding z-score worked out at 2.5.

As to TAGCCTAGGTCATGGGCCAGTGTACCACGCGAAC, the PBM binding z-score was -0.252.

CCTACGGGGCCACGAAAGGTCATTGATTCAGTGA showed a PBM binding z-score of 0.351.

TCTTGTAGATCGATAGAGGTTAAGAAAGTGCGCT: the PBM binding z-score is 0.262.

With AGAATGAGGTTACCAAAGGTCAGGGAAACGCTTG, the PBM binding z-score was determined as 1.28.

On to CCGAGTTGGTCAAGGTCACACACGCTATAGGTAC, for which the PBM binding z-score worked out at 2.02.

In the case of ACTTACGGGTCTACGAGGTTATAGCACGCGTATA, the PBM binding z-score came to 0.676.

With AGTCAAAGTTCAGGACGACGTAACGTAAAGCACG, the PBM binding z-score is 0.264.

Sequence CGTCCAAGGTCAGCGGGTCAGTGAAAGCGACGTG showed a PBM binding z-score of 1.34.

ATATGTAGGTTAGCTGGGGTCCTTCAGACTAGGC showed a PBM binding z-score of 0.538.

GATATAGGGTCAGCTAGAGGCCAGAGTATGGAAA showed a PBM binding z-score of 0.593.

Another assay deals with RARb:RXRa (NR concentration 270 nM, RXRa partner concentration 90 nM). The assay is described as above. In a few lines:
as §1
For the sequence AGAATGAGGTTAAGTTCAGGGAAACAGAATACAT, the PBM binding z-score was found to be 3.17.

The sequence CCTACTGGACCAAGGTCATTGATCAGTCAAAGCA registered a PBM binding z-score of 3.23.

ATCTCTAGGTTAAGATAGTTCAGTGAATGCAAAT registered a PBM binding z-score of 2.01.

Sequence CAAACTAGTTCAAGAGGTCAAAGTCCGCTTCCCG had a PBM binding z-score of 4.52.

As for CCTACTGGGCCATTCAGAGGTCAATGATCATATG, the PBM binding z-score came out at 3.42.

For the sequence AGAATGGGGTTACCAAAGATCAGGGAAACGCTTG, the PBM binding z-score came out at 2.18.

Turning to ATCGAAAGGTCCAAGGTGAGTATACCCACCCGAA, the PBM binding z-score was determined as 1.49.

ACTCGGATGACAAAGGTCAGAGCTACGCCAGTGA: the PBM binding z-score turned out to be 4.12.

AGTCAAAGTTCATCTAGGTAACATAAGATATGCT showed a PBM binding z-score of 4.94.

For the sequence CCTAGTTGGTCAAGGTCACACCCGCTATAGGTAC, the PBM binding z-score was determined as 4.12.

TCTAGTTGGTCACGGAGGTCACAAACGACGGGTA registered a PBM binding z-score of 3.66.

AGAATGAGGTTAAACGTAGATCAGGGAAGAAAGT displayed a PBM binding z-score of 2.23.

Regarding ACTTACGGCTCAACGAGGTTATAGCACGCGTATA, the PBM binding z-score amounted to 0.165.

AATACAGGGTGACTAGGCCAGAGTAGGTACGAAT showed a PBM binding z-score of 0.856.

Consider GCTGCTAGTTCAACTGATGGTCAGCTAAAGCTCG, for which the PBM binding z-score came to 1.62.

Regarding TAGCCTAGGTCATTCAGGGGCCAGCATAGAAAGC, the PBM binding z-score was 3.92.

Take TTGCCTAGGTCATTGGGCCAGTATAGTACGCATC: the PBM binding z-score is 3.79.

Regarding AGAATGAGATTACCAAAGATCAGGGAAACGCTTG, the PBM binding z-score was -0.301.

As to ATCGAAAGGTCGACCAGGTGAGTATACACCGTTT, the PBM binding z-score stood at 3.98.

CCTTACGGGTTACTCCAGGTTATAGCATCGGAGT gave a PBM binding z-score of 1.02.

As to TCTGCTAGGTCAACGTTGGTCAGCTAATCTGCTA, the PBM binding z-score turned out to be 4.03.

On to ATATGTAGGATAGCTGGGGTCATTCAGACTAGGC, for which the PBM binding z-score was 2.54.

Sequence CCTAGCAGGCCAATCTAGGTCACTCAAGGCTTGA displayed a PBM binding z-score of 2.02.

For the sequence CAAACTAGGTCACAGTGGTCAAAGTCCGTGCGTA, the PBM binding z-score came out at 4.08.

CAAACTAGGTCACTAAAGGTCAAAGTCGAATGAC returned a PBM binding z-score of 5.53.

For GCTTACGGGTCCAAGGTTATAGCATGAATAGAAT, the PBM binding z-score was 0.932.

As to ATATGTAGGTTATCGGGTCATACAGTTTGCGCAT, the PBM binding z-score was 2.75.

The sequence TACCCTAGGTCATTCAGGGGCCAGTATAGAAAGC had a PBM binding z-score of 4.13.

As for TCTTGTAGATCAACAGGAGGTTAATAAAGATCGA, the PBM binding z-score was found to be 0.533.

TCTAGTTGGTCTAAGGTCACACACTCGAAATGCG displayed a PBM binding z-score of 3.76.

For the sequence TAGCCTAGGTCATGGGCCAGTGTACCACGCGAAC, the PBM binding z-score turned out to be 4.01.

For CCTACGGGGCCACGAAAGGTCATTGATTCAGTGA, the PBM binding z-score was determined as 4.55.

The sequence TCTTGTAGATCGATAGAGGTTAAGAAAGTGCGCT yielded a PBM binding z-score of 0.661.

Sequence AGAATGAGGTTACCAAAGGTCAGGGAAACGCTTG returned a PBM binding z-score of 4.91.

The sequence CCGAGTTGGTCAAGGTCACACACGCTATAGGTAC returned a PBM binding z-score of 4.17.

Consider ACTTACGGGTCTACGAGGTTATAGCACGCGTATA, for which the PBM binding z-score was 0.688.

Sequence AGTCAAAGTTCAGGACGACGTAACGTAAAGCACG came in with a PBM binding z-score of 3.92.

In turn, CGTCCAAGGTCAGCGGGTCAGTGAAAGCGACGTG displayed a PBM binding z-score of 5.2.

As for ATATGTAGGTTAGCTGGGGTCCTTCAGACTAGGC, the PBM binding z-score was 0.851.

GATATAGGGTCAGCTAGAGGCCAGAGTATGGAAA had a PBM binding z-score of 4.34.
